# Assay results as given in PubChem BioAssay (Tox21).
# Records with an inconclusive call do not appear. A call without a number means that no potency is given here. Calls of active or inactive are those of the source. The call rests on the fitted dose curve; in most records, active means well fitted activation curve with a large enough effect in the repeat runs; inconclusive means weak or mixed curves; inactive means flat fitted curve, though single readings scatter.
# Assay: A CellTox Green Cytotoxicity Assay to monitor cytotoxicity in HEK293 cells - 40 hour (AID 1224871); further: nearly all actives have a fitted effect of over 45% in size
# Settings: CellTox Green fluorescence; series mostly up to 76.8 µM
# Source text: National Center for Advancing Translational Sciences [NCATS]
# NIH Chemical Genomics Center [NCGC]
# U.S. Environmental Protection Agency [EPA]
# National Institutes of Environmental Health Sciences [NIEHS]
# National Toxicology Program [NTP]
# Cell-based models are critical for drug discovery. Determining the natural cytotoxic effects resulting from test compounds is an essential research activity. A CellTox Green Cytotoxicity Assay to monitor cytotoxicity in real time of continues cell culture during 40 hours of the compound treatment was used to screen Tox21 10K library compounds in Hek293 cells. CellTox Green Cytotoxicity Assay is a nonlytic, homogeneous, biofluorescent method to measure cytotoxicity in cell culture after experimental manipulation. The assay system uses a proprietary asymmetric cyanine dye that is excluded from viable cells but preferentially stains the dead cell's DNA. […] Viable cells produce no appreciable increases in fluorescence. Therefore, the fluorescence signal produced by the binding interaction with dead cell DNA is proportional to cytotoxicity.
# The mixture of Hek293 cell suspension and reagents were dispensed at 600cells/6 ul/well in 1536-well tissue culture treated black solid bottom plates using a Multidrop dispenser. After the assay plates were incubated at a 37 C/5% CO2 incubator for 5 hours, 23 nL of compounds dissolved in DMSO, positive and negative controls was transferred to the assay plate by a pintool work station. The plates were incubated at 37 C for 40 hours. The fluorescence intensity were measured at 0h, 8h, 16h, 24h, 32h and 40h time points using ViewLux plate reader during compound treatment.
# Potency means the concentration at half of the fitted maximal effect.
row,Structure (SMILES),Potency
1,C/C=C/C=C/C=O,inactive
2,COC(=O)CCS,inactive
3,O=C(CCc1ccc(O)cc1)c1c(O)cc(O)cc1O,inactive
4,CCOC(=O)c1ccc(O)c(O)c1,inactive
5,O=C(Nc1cccc2c(=O)cc(-c3nn[nH]n3)oc12)c1ccc(OCCCCc2ccccc2)cc1,inactive
6,C=C/C(C)=C/C/C=C(\C)CCC=C(C)C,inactive
7,CC(C)Nc1cccnc1N1CCN(C(=O)c2cc3cc(NS(C)(=O)=O)ccc3[nH]2)CC1,inactive
8,O=C=Nc1ccc(Cl)c(Cl)c1,inactive
9,C[C@@]12CCC[C@H]1[C@@H]1CC[C@H]3C[C@@H](O)CC[C@]3(C)[C@H]1CC2,inactive
10,COc1ccccc1NC(=O)c1cc2ccccc2cc1O,inactive
11,C=COCC(C)C,inactive
12,Clc1ccc(Nc2nnc(Cc3ccncc3)c3ccccc23)cc1,inactive
13,C=C1CCC2CC1C2(C)C (stereo not given),inactive
14,CCOC(=O)c1ccc(I)cc1,35 µM (active)
15,Cc1cscn1,inactive
16,O=C1NC(=O)c2cc([N+](=O)[O-])ccc21,inactive
17,CC=C(Cl)Cl,inactive
18,COC(=O)CS,inactive
19,COC(=O)C1=C(C)NC(C)=C(C(=O)O[C@@H]2CCCN(Cc3ccccc3)C2)[C@@H]1c1cccc([N+](=O)[O-])c1,inactive
20,CC1(C)O[C@@H]2C[C@H]3[C@@H]4C[C@H](F)C5=CC(=O)C=C[C@]5(C)[C@H]4[C@@H](O)C[C@]3(C)[C@]2(C(=O)CO)O1,inactive

row,Structure (SMILES),Potency
1,C[C@]12CC[C@@H]3c4ccc(O)cc4CC[C@H]3[C@@H]1CC[C@@H]2OC(=O)CCC1CCCC1,54.9 µM (active)
2,CCCCC(CC)CN (stereo not given),inactive
3,CCc1ccccc1,inactive
4,CC(C)=CCC/C(C)=C/CC/C(C)=C/CCC(=O)OC/C=C(\C)CCC=C(C)C,inactive
5,OCCOCC#CCOCCO,inactive
6,CC1(C)S[C@@H]2[C@H](NC(=O)C(c3ccccc3)S(=O)(=O)O)C(=O)N2[C@H]1C(=O)O (stereo not given in full),inactive
7,Cc1ccc(OC(=O)c2ccccc2O)cc1,49 µM (active)
8,CCCCN(CCN(CCCC)C(=O)N1CCOCC1)C(=O)N1CCOCC1,inactive
9,CC(C)(C)CC(=O)OCC(=O)[C@@]1(O)CC[C@H]2[C@@H]3CCC4=CC(=O)C=C[C@]4(C)[C@H]3[C@@H](O)C[C@@]21C,inactive
10,CC/C=C1/OC(=O)c2ccccc21,inactive
11,CN1C(=O)c2ccccc2C1=O,inactive
12,COc1ccccc1N1CCN(CC(O)COc2cccc3ccccc23)CC1 (stereo not given),inactive
13,O=Cc1c2ccccc2c(Cl)c2ccccc12,inactive
14,O=C(/C=C/c1ccc(O)c(O)c1)O[C@@H]1C[C@@](OC(=O)/C=C/c2ccc(O)c(O)c2)(C(=O)O)C[C@@H](O)[C@@H]1O,inactive
15,CN(C(=O)CN(CCO)CC(=O)N(C)C(C)(C)Cc1ccccc1)C(C)(C)Cc1ccccc1,23.9 µM (active)
16,CNC(=O)c1cnn(-c2nc(N)c3ncn([C@@H]4O[C@H](CO)[C@@H](O)[C@H]4O)c3n2)c1,inactive
17,CCOC(=O)c1ccc(C#Cc2ccc3c(c2)C(C)(C)CCS3)nc1,inactive
18,COc1ccccc1Oc1c(NS(=O)(=O)c2ccc(C(C)(C)C)cc2)nc(-c2ncccn2)nc1OCCO,inactive
19,O=[N+]([O-])c1cc(C2CCCCC2)c(O)c([N+](=O)[O-])c1,inactive
20,CO[C@]1(NC(=O)CSC(F)F)C(=O)N2C(C(=O)O)=C(CSc3nnnn3CCO)CO[C@H]21,inactive
